Experimental data from PubChem BioAssay.
For some assays here: Entries with a potency or affinity are not part of this list. The source made the active and inactive calls.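 How the source made its calls, unless noted: active means earlier screen potentiator hit that boosts the TRPC4 ion channel at some dose, with a dose response; inactive means no potentiation, no dose response, or not a prior hit.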

How the values were obtained:
[1] = test system: TRPC4 beta (transient receptor potential cation channel C4), mouse; test: TRPC4 cation channel opening, retest – cell-based, Fluo4 calcium, HEK293 TRPC4beta/mu-opioid, duplicates, 10 µM, confirmation (AID 2426;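 active means fluorescence ratio normalized to control raised more than 50% in primary screen plus both repeat runs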); details: Fluo4 calcium fluorescence, at 10 µM; stronger effect = higher value
[2] = test system: transient receptor potential cation channel C4 beta (TRPC4), mouse; test: TRPC4 cation channel opening, second retest – cell-based, second round, Fluo4, HEK293 TRPC4beta/mu-opioid, 1 µM, confirmation (AID 2461;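 active means primary screen active and over 50% activation in each of two duplicate runs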); details: Fluo4 calcium fluorescence, at 1 µM; stronger effect = higher value
[3] = test system: TRPC4 (transient receptor potential cation channel C4 beta), mouse; test: potentiation of DAMGO EC20 TRPC4 response – cell-based, second round, Fluo-4, HEK293 TRPC4beta/mu-opioid, 1 µM, confirmation (AID 2554;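 active means primary screen hit whose fluorescence ratio, in both repeats, exceeds the weak agonist control mean by 3 SD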); details: DAMGO EC20, Fluo-4 calcium flux, at 1 µM; stronger effect = higher value
[4] = test system: TRPC4 beta (transient receptor potential cation channel C4), mouse; test: potentiation of DAMGO EC20 TRPC4 response – cell-based, Fluo-4, HEK293 TRPC4beta/mu-opioid, confirmation (AID 2555;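 active means primary screen hit whose calcium fluorescence ratio, in both repeats, exceeds the weak agonist control mean by 3 SD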); details: DAMGO EC20, Fluo-4 calcium flux, at 10 µM; stronger effect = higher value
[5] = target: Short transient receptor potential channel 4 (Mus musculus) (UniProt Q9QUQ5); test: blockers of DAMGO-evoked TRPC4 calcium flux – cell-based, Fluo4, HEK293 TRPC4beta/mu-opioid, confirmation (AID 2636;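 active means calcium signal cut by more than 3 SD below the full-agonist control yet still positive, in both repeats and the earlier primary screen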); details: at 10 µM; stronger effect = higher value
[6] = target: Short transient receptor potential channel 4 (Mus musculus) (UniProt Q9QUQ5); test: blockers of DAMGO-evoked TRPC4 calcium flux – cell-based, second round, Fluo4, HEK293 TRPC4beta/mu-opioid, 1 µM, confirmation (AID 2637;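 active means calcium signal ratio cut to more than 3 SD under the fully stimulated control mean yet still positive, in both repeats and the primary screen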;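 on inhibition: percent of integrated ratio relative to wells lacking test compound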); details: at 1 µM; stronger effect = higher value
[7] = target: Short transient receptor potential channel 4 (Mus musculus) (UniProt Q9QUQ5); test: calcium entry via TRPC4 opening agents – cell-based, HEK293 TRPC4/mu-opioid, Fluo-4 calcium, dose response (AID 434937;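 active means primary screen activator hit with a dose response curve and TRPC4 channel activation at any tested dose; inactive means no activation, no dose response, or not a primary hit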)
[8] = target: Short transient receptor potential channel 4 (Mus musculus) (UniProt Q9QUQ5); test: potentiation of DAMGO-evoked TRPC4 calcium signal – cell-based, HEK293 TRPC4/mu-opioid, Fluo-4 calcium, EC20 DAMGO, dose response (AID 434941);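 further: calcium entry triggered by an EC20 dose of DAMGO at the co-expressed mu-opioid receptor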
[9] = target: Short transient receptor potential channel 6 (Mus musculus) (UniProt Q61143); test: TRPC6 blockade by TRPC4 inhibitor hits – cell-based, HEK293, membrane potential dye, duplicate, selectivity assay for TRPC4 inhibitor project, confirmation (AID 434948;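 active means active in primary screen and both duplicates, each dropping signal beyond three positive-control SD with fluorescence still positive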); details: HEK293 TRPC6, membrane potential dye fluorescence, at 10 µM, stimulated with maximal-effect acetylcholine; stronger effect = higher value
[10] = target: Short transient receptor potential channel 6 (Mus musculus) (UniProt Q61143); test: TRPC6 opening by TRPC4 activator hits – cell-based, HEK293, membrane potential dye, duplicate, selectivity assay for TRPC4 activator project, confirmation (AID 434950;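 active means membrane potential signal rise above negative control mean plus 3 SD in both duplicates, also active in the earlier TRPC4 screen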); details: HEK293 TRPC6, membrane potential fluorescence, at 10 µM; activation: stronger effect = higher value; outcome: activation
[11] = target: Short transient receptor potential channel 6 (Mus musculus) (UniProt Q61143); test: positive modulators of mouse TRPC6 channel – HEK293 cells, membrane potential dye, duplicate, selectivity assay for TRPC4 potentiator project, confirmation (AID 434952;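 active means compound raising the membrane signal above positive-control mean plus 3 SD in both repeats, and a primary screen hit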); details: HEK293 TRPC6, membrane potential dye fluorescence, at 10 µM, maximal acetylcholine added after compound; stronger effect = higher value
[12] = target: Short transient receptor potential channel 4 (Mus musculus) (UniProt Q9QUQ5); test: calcium flux activators in TRPC4/5HT1a cells, counter-screen for TRPC4 activator project, cell-based, second counter screen, HEK293 TRPC4/5HT1a, Fluo-4 (AID 434977;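 active means calcium signal rise above buffer-control mean plus 5 SD in both duplicates, and also a hit in the primary screen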); details: Fluo-4 calcium flux, at 10 µM; stronger effect = higher value
[13] = serotonin-gated TRPC4 signal block – cell-based, second counter screen, HEK293 TRPC4/5HT1a, Fluo-4, counter-screen for TRPC4 inhibitor project, confirmation (AID 434978;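 active means primary screen active whose calcium signal fell more than 3 SD beyond the full-serotonin control mean in both duplicate plates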;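 on outcome: serotonin given first at submaximal then at maximal dose after compound preincubation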); details: Fluo-4 calcium flux, at 10 µM, serotonin added to trigger calcium flux; stronger effect = higher value
[14] = test system: TRPC4 (mouse), co-expressed with 5HT1a in HEK293; test: enhancement of serotonin-evoked TRPC4 response – cell-based, second counter screen, HEK293 TRPC4/5HT1a, Fluo-4, counter-screen for TRPC4 potentiator project, confirmation (AID 434979;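 active means signal rise over 3 SD above mean of control wells given weak agonist, in both repeats and first screen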); details: Fluo-4 calcium flux, at 10 µM, serotonin added at its EC20 dose; stronger effect = higher value
[15] = nonspecific calcium rise without TRPC4 – cell-based, HEK293 mu-opioid receptor line, counter-screen for TRPC4 activator project, confirmation (AID 449723;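 active means hit in primary screen, with calcium signal over 5 SD above buffer well mean in both duplicates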;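 further: counter screen cells carry the mu-opioid receptor alone and lack TRPC4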); details: HEK293 mu-opioid cells, Fluo-4 calcium fluorescence, at 10 µM; stronger effect = higher value
[16] = nonspecific potentiation of DAMGO calcium response – cell-based, HEK293 mu-opioid receptor line, counter-screen for TRPC4 allosteric potentiator project, confirmation (AID 449724;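 active means calcium signal rise more than 3 SD above the low-dose agonist control mean, in both duplicate plates and the primary screen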); details: HEK293 mu-opioid receptor cells, Fluo-4 calcium flux, at 10 µM, compound added before EC20 DAMGO stimulus; stronger effect = higher value

Sequence of Short transient receptor potential channel 4 (Mus musculus) (Q9QUQ5 whole entry, looked up): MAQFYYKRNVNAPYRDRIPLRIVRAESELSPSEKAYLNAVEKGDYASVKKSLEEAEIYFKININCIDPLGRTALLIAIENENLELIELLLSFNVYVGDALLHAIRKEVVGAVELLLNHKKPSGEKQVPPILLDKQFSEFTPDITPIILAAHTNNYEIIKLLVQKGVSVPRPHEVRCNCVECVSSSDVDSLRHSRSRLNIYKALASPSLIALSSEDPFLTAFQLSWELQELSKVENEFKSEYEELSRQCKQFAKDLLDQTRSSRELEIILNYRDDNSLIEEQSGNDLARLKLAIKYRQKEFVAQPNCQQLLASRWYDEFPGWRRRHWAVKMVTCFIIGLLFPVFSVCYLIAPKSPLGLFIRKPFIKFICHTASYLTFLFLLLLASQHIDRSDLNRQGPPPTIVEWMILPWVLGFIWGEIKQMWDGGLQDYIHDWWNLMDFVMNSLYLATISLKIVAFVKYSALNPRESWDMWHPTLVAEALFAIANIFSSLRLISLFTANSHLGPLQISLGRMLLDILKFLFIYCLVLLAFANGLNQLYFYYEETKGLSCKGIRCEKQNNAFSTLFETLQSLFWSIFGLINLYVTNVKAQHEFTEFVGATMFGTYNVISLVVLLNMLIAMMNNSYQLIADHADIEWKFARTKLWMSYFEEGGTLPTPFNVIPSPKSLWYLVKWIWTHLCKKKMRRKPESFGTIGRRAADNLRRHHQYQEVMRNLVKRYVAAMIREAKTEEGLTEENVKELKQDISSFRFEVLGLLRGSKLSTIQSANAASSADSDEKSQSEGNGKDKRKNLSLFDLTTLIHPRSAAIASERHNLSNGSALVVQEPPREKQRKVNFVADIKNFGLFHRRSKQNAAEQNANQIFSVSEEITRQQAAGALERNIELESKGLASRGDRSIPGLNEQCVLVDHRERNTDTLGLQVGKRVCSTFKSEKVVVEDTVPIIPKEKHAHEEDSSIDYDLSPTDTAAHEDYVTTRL
Sequence of Short transient receptor potential channel 6 (Mus musculus) (Q61143 whole entry, looked up): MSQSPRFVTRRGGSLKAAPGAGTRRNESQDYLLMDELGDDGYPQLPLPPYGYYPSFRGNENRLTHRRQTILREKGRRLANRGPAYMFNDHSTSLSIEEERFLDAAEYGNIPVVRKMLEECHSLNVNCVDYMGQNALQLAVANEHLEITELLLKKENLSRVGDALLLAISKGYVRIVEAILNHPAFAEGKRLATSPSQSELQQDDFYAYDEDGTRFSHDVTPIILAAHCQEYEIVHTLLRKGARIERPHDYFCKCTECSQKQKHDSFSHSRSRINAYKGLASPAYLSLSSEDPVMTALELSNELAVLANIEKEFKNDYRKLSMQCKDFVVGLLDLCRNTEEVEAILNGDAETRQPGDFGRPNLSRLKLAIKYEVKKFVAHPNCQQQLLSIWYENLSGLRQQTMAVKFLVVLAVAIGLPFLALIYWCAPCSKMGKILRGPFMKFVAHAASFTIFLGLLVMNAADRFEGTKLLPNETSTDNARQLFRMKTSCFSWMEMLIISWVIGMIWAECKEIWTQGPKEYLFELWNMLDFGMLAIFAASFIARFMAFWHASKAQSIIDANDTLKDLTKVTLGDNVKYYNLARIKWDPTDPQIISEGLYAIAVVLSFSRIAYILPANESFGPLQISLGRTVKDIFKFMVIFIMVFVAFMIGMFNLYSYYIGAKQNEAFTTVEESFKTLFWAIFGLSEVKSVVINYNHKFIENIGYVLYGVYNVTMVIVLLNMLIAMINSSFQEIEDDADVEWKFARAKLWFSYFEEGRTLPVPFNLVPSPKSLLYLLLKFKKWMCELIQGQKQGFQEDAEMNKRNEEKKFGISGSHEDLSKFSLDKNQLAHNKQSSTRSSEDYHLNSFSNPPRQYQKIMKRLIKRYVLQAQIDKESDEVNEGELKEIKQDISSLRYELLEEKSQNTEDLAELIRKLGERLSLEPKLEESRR

Row | Structure (SMILES) | outcome [1] | outcome [2] | outcome [3] | outcome [4] | inhibition [5] | inhibition [6] | outcome [7] | outcome [8] | inhibition [9] | outcome [10] | outcome [11] | outcome [12] | inhibition [13] | outcome [14] | outcome [15] | outcome [16] | outcome [5] | outcome [6] | outcome [13] | outcome [9]
1 | COc1ccc(OC)c(Nc2cc(-c3ccccc3)nc(N)n2)c1 | inactive | inactive | inactive | inactive | 100% (active) | 49% (active) | inactive | inactive | 55.5% (active) | inactive | inactive | inactive | 37.9% (active) | inactive | inactive | inactive |  |  |  | 
2 | Cc1ccc(-c2[nH]c3ccccc3c2SCCN)cc1 | inactive | inactive | inactive | inactive |  |  | inactive | inactive | 34.5% (active) | inactive | inactive | inactive |  | inactive | inactive | inactive | inactive | inactive | inactive | 
3 | CCCCc1nc2ccccc2c(N)c1CCC (tested in a mixture with another compound) | inactive | inactive | inactive | inactive | 96% (active) | 69% (active) | inactive | inactive | 18% (active) | inactive | inactive | inactive | 32.6% (active) | inactive | inactive | inactive |  |  |  | 
4 | CCOc1ccccc1-n1c(SCC(=O)Nc2nccs2)nnc1-c1ccoc1C | inactive | inactive | inactive | inactive | 52% (active) | 44% (active) | inactive | inactive |  | inactive | inactive | inactive |  | inactive | inactive | inactive |  |  | inactive | inactive
5 | CC(C)NCC(O)COCCOc1ccc(C(C)(C)C)cc1 (stereo not drawn) | inactive | inactive | inactive | inactive | 97% (active) | 59% (active) | inactive | inactive |  | inactive | inactive | inactive | 28.6% (active) | inactive | inactive | inactive |  |  |  | inactive
6 | Cc1ccccc1Cn1c(=N)n(CC(O)c2ccco2)c2ccccc21 (stereo not drawn) | inactive | inactive | inactive | inactive | 89% (active) | 58% (active) | inactive | inactive |  | inactive | inactive | inactive | 33.6% (active) | inactive | inactive | inactive |  |  |  | inactive
7 | COc1ccc2c(c1)sc(N)[n+]2Cc1cc(C)cc2cccnc12 | inactive | inactive | inactive | inactive | 99% (active) |  | inactive | inactive | 37% (active) | inactive | inactive | inactive | 28.6% (active) | inactive | inactive | inactive |  | inactive |  | 
8 | Cc1ccc(N(C(=O)c2snc(C(N)=O)c2N)C(C(=O)NCC2CCCO2)c2ccc(C)o2)c(C)c1 (stereo not drawn) | inactive | inactive | inactive | inactive | 75% (active) |  | inactive | inactive |  | inactive | inactive | inactive | 34% (active) | inactive | inactive | inactive |  | inactive |  | inactive
